Hits are enriched below; roughly 1.4% of the tested compounds scored in any of these assays.
p-CIP stab down: p/CIP-EGFP fusion destabilizers, primary screen, fluorescence, F442A cells; Q05BA5; 16 h; decrease of EGFP signal, % at 10 µM; 0.01% of 290,000 active; AID 1984, 2009;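 active means EGFP signal decrease of at least 30% at 10 µM or well 3 SD below plate mean, unless failing retest; inactive means the rest, including hits failing retest or dose response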
bovine MsrA act: bovine MsrA enzyme activators, primary screen, biochemical, absorbance, HTS; purified bovine MsrA, absorbance read-out; activation, % at 10.6 µM; AID 602163, 2012; 0.3% of 360,000 active; Methionine sulfoxide reductase A (Bos taurus); in the data active means activation above about 7.5%
14-3-3 Bad inh: inhibitors of 14-3-3 zeta/Bad binding, primary screen, biochemical, TR-FRET, bovine 14-3-3 zeta; 14-3-3 protein zeta/delta (Bos taurus), P63103; TR-FRET 14-3-3zeta/Dy647-pBad peptide displacement, 1 h; inhibition, % at 21.7 µM; 0.71% of 220,000 active; AID 781, 2007;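 active means inhibition above about 70%, limit read from the data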
Target sequence (P63103 whole entry, looked up): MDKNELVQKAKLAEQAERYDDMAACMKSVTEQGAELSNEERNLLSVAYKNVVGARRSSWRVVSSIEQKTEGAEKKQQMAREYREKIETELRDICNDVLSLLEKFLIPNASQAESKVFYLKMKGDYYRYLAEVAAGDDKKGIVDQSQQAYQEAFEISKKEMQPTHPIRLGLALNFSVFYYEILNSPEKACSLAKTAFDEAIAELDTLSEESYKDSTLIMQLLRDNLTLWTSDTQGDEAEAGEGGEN
MsrA inhibitor: bovine MsrA enzyme inhibitors, primary screen, biochemical, absorbance, HTS; inhibition, % at 15.5 µM; Methionine sulfoxide reductase A (Bos taurus); purified bovine MsrA, absorbance read-out; 0.75% of 360,000 active
MsrA inh confirm: bovine MsrA inhibitors, retest, confirmation, biochemical, absorbance, HTS. shares compounds with MsrA inhibitor. purified bovine MsrA, absorbance read-out. inhibition, % at 15.5 µM. 41% of 2,300 active. AID 651822, 2012;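 further: coupled to thioredoxin reductase with NADPH and selenocystamine and DMSO as substrate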
Hits are given with their value; n = inactive; x = no result shown; ! = a repeat was not active. Unless noted, no stated cut-off is given here; in the data, active means inhibition above about 4.5%; inactive means the rest.

SMILES	p-CIP stab down	bovine MsrA act	14-3-3 Bad inh	MsrA inhibitor	MsrA inh confirm
COc1ccc(CNS(=O)(=O)c2ccc(-c3ccc(=O)[nH]n3)s2)cc1OC	n	n	x	n	x
CCN(CC)c1ccc(C2NCC(c3ccc([N+](=O)[O-])cc3)O2)cc1 (stereo not drawn)	n	n	n	5.3	4.7
CC(C)(C)OC(=O)N1CCC(NC(=O)c2nc[nH]c2C(=O)NCc2ccccc2)CC1	x	n	x	n	x
O=C(NC(=S)NNC(=O)[C@H]1C[C@@H]1c1ccccc1)c1ccc(F)cc1	n	n	n	n	x
CS(=O)(=O)c1ccc2nc(NC(=O)c3ccccc3)sc2c1	n	n	x	n	x
CN=Cc1nc(-c2ccccc2)oc1O	n	n	n	9.9	7.3
COC(=O)c1cc2c(c3c4cc(OC)ccc4n(S(=O)(=O)c4ccc(OC)cc4)c13)C(=O)N(C1CCCCC1)C2	x	x	x	n	x
CCOC(=O)/C(C#N)=C/c1ccc(-c2ccsc2C(=O)OC)o1	n	n	n	n	x
C#CCn1c(=NC(=O)c2ccc(S(=O)(=O)N3CCCc4ccccc43)cc2)sc2cc(S(N)(=O)=O)ccc21	n	n	n	5.3	n
Cc1oc2c(C)c3oc(=O)c(CC(=O)N[C@@H](CCCNC(N)=O)C(=O)O)c(C)c3cc2c1C	n	n	x	4.9	n
Cc1cc(C(=O)O)ccc1-n1c(C)cc(/C=C2\SC(=O)NC2=O)c1C	n	n	x	5.7	n
CCCOc1ccc(/C=C2\SC(=S)N(CC3CCCO3)C2=O)cc1 (stereo not drawn)	n	n	n	n	x
COc1ccc(/C=N/N=C2/NC(=O)CC(C(=O)O)S2)cc1 (stereo not drawn)	n	n	n	5.0	n
Cc1[nH]c2ccccc2c1/C=N\NC(=O)c1ccco1	n	n	x	6.6	5.3
CCOC(=O)c1cccc(S(=O)(=O)N(CCO)Cc2cc3cc(OC)c(OC)cc3[nH]c2=O)c1	n	n	n	5.1	n
O=C(CCCN1C(=O)c2cccc3cccc(c23)C1=O)N1CCN(c2ccccc2)CC1	n	n	n	n	x
COC(=O)C1=C(C)N(C)C(=NCc2ccc(OC)cc2)NC1c1ccccc1 (stereo not drawn)	x	x	x	n	x
O=C(N/N=C/c1cccs1)c1cccc2cc[nH]c12	n	n	n	5.2	n
C(=N\Nc1ccccn1)/c1cccnc1	n	n	x	5.6	n
S=c1nccc(-c2ccc3c(c2)CCO3)[nH]1	n	n	n	5.6	n
CCN(CC)CCN1C(=O)C(=O)/C(=C(/O)c2ccc(C)cc2)C1c1cccnc1 (stereo not drawn)	n	n	n	5.9	n
Cc1nc2ccccn2c1C(=O)N/N=C/c1ccc([N+](=O)[O-])o1	n	n	n	5.2	n
CCN(CC)S(=O)(=O)c1ccc(N/N=C/c2ccc(O)cc2)nc1	n	n	n	5.7	4.9
COc1cc(/C=C/C(=O)OCC(=O)NCC(=O)Nc2cccc(C)c2C)ccc1OC(F)F	x	n	x	n	x
CC(C)(C)OC(=O)C[C@@H]1C/C=C\C[C@@H](CC(=O)NCCO)C(=O)NC[C@H](c2ccccc2)OC1=O	x	n	x	n	x
SMILES	p-CIP stab down	bovine MsrA act	14-3-3 Bad inh	MsrA inhibitor	MsrA inh confirm
COc1cc(Nc2ccc(C)cc2)c([N+](=O)[O-])nc1[N+](=O)[O-]	n	n	n	n	x
Nc1nc(N)nc(-c2cccc(Br)c2)n1	x	n	x	n	x
O=c1oc2ccccc2c(NCc2ccccc2)c1[N+](=O)[O-]	n	n	n	5.8	5.0
CC(=O)C(Sc1ncnc2c1nnn2-c1ccc(F)cc1)C(=O)N(C)C (stereo not drawn)	n	x	n	5.7	n
CCS(=O)(=O)CCSc1nc2ccccc2o1	n	n	n	6.1	n
O=C(Nc1ccc(N2CCN(C(=O)c3ccccc3F)CC2)cc1)c1cncc(Br)c1	n	n	x	n	x
COc1ccc(-c2cc(C(F)(F)F)nc(N3CCOCC3)n2)cc1OC	n	n	n	n	x
O=C(CNC(=O)c1ccco1)N=Nc1c(O)[nH]c2ccc([N+](=O)[O-])cc12	n	n	x	5.8	n
O=C(C[C@@H]1C[C@@H]2c3cc(NC(=O)c4ccc5c(c4)OCO5)ccc3O[C@@H]2[C@@H](CO)O1)NCc1cccnc1	x	x	x	n	x
O=c1cccc(-c2ccc3ccccc3c2)o1	x	x	x	5.0	n
CC(C)(C)c1cc[n+](-c2[nH]c(=O)sc2/C=N/N=C(\[O-])c2cccnc2)cc1	n	n	x	5.4	5.9
COC(=O)[C@]12C[C@H](CC(=O)NCC34CC5CC(CC(C5)C3)C4)C(=O)N(Cc3ccc4c(c3)OCO4)C1=C[C@H](COCc1ccccc1)O[C@@H]2C	x	x	x	n	x
CCOc1ccc(N2C(=O)CC(NCC#N)C2=O)cc1 (stereo not drawn)	n	n	x	n	x
COc1cccc(-c2nc3ccccc3c(=O)o2)c1	n	n	n	n	x
O=C(Nc1ccc(C(=O)O)cc1)/C(=C\c1ccco1)NC(=O)c1ccco1	n	n	x	4.8	4.9
CCc1ccc(S(=O)(=O)/N=C2\C=C(Nc3cccc(C(=O)O)c3)C(=O)c3ccccc32)cc1	n	n	x	52.2	53.1
O=C(NCc1nnc(SCC(=O)N2CCCCCC2)o1)c1ccccc1F	n	n	x	n	x
COc1ccc(/C=C(\C#N)C(=O)NC(C)c2ccccc2)cc1O (stereo not drawn)	n	n	x	4.9	n
Cc1[nH]n(-c2ccc([N+](=O)[O-])cc2)c(=O)c1C=NCC1CCCO1 (stereo not drawn)	n	n	n	6.8	5.3
CC1CC(C)C[N+](=C2C=C(N3CCCC3)CC(C)(C)C2)C1 (stereo not drawn)	n	n	n	5.8	n
CCOC(=O)C1(CC2CCCCO2)CCN(C(=O)Nc2ccccc2CC)CC1 (stereo not drawn)	n	n	n	n	x
COc1ccc(/C=C/C(=O)NC(=S)Nc2ccc(S(=O)(=O)Nc3nccnc3OC)cc2)cc1	n	n	n	5.2	6.0
Cc1ccc(Cl)cc1NC1=C/C(=N\S(=O)(=O)c2cccs2)c2ccccc2C1=O	n	n	n	5.6	8.2
CCNC(=O)C1CCCN(Cc2ccc(C(=O)OCC)cc2)CC1 (stereo not drawn)	x	n	x	n	x
Cc1c(NS(=O)(=O)c2cc(C(=O)OCC(=O)c3ccccc3F)ccc2Cl)c(=O)n(-c2ccccc2)n1C	x	n	x	n	x
SMILES	p-CIP stab down	bovine MsrA act	14-3-3 Bad inh	MsrA inhibitor	MsrA inh confirm
CC(OC(=O)c1cc(=O)[nH]c2ccccc12)C(=O)NC1CCCC1 (stereo not drawn)	x	n	x	n	x
Cc1nn(-c2ccccc2)c(N)c1N=Nc1ccccc1	n	n	n	5.3	n
N#Cc1ccc(S(=O)(=O)NCC2CCN(C(=O)C(=O)c3cc4ccccc4o3)CC2)cc1	x	x	x	n	x
Cc1[nH]c2ccccc2c1/C=N/NC(=O)c1cccc(F)c1	n	n	n	4.8	n
CNC(=S)N/N=C/c1ccc(-c2cccc(C(=O)O)c2)o1	n	n	n	4.9	6.2
N#C/C(=C(/O)c1ccco1)c1nc2ccccc2s1	n	n	n	4.8!	4.6
O=C(N/N=C/c1ccc(-c2ccccc2C(=O)O)o1)c1cccs1	n	n	n	6.8	4.6
O=C(Nc1c2c(nn1-c1ccc([N+](=O)[O-])cc1)CS(=O)(=O)C2)c1cccs1	n	n	x	n	x
CCN(CC)S(=O)(=O)c1ccc(NC(=O)CCC2CCCCC2)cc1	n	n	n	n	x
CN1CCC(=NNC(=O)CN(c2ccc([N+](=O)[O-])cc2)S(=O)(=O)c2ccccc2)CC1	n	n	x	n	x

Screening results as filed in PubChem.
